“And” between values parts separate entries of the source, which are not always exact repeats. Identical values can stand only once. Inconclusive results are not listed. More than one record can exist for a structure, and the calls need not agree. The source made the active and inactive calls. Rule for the calls: active = hit-call score of the fitted dose curve at least 0.9, where 1 is the maximum; inconclusive = response in the unintended direction; inactive = score below 0.9.
biological target: Cellular tumor antigen p53 (Homo sapiens) (UniProt P04637); assay: TOX21_p53_BLA_p4_ratio: Tox21 HCT-116 p53 Agonism Beta-lactamase Assay, Ratio, Phase 4 (AID 2283601)
Sequence (P04637 whole entry, looked up): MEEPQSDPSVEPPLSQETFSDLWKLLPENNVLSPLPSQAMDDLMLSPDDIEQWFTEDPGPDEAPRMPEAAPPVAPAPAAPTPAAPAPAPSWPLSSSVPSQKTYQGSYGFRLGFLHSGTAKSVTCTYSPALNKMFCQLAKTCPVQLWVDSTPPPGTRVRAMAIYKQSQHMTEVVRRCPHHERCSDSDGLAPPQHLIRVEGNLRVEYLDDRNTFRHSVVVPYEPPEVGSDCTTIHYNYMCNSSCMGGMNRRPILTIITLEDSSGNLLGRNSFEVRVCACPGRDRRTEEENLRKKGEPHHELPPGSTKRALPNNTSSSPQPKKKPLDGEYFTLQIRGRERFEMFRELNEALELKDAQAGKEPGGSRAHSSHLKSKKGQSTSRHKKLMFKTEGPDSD
In short: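 Signal is the blue/green (460nm/530nm) ratio of cleaved versus uncleaved CCF4-AM substrate, read after 2 h substrate loading. Cells were HCT116 carrying the p53-responsive beta-lactamase reporter, dosed 16 h at 37C, 5% CO2; CellTiter-Glo measured in parallel.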

| SMILES | outcome | AC50 |
| --- | --- | --- |
| C[N+]1(C)[C@@H]2CC[C@H]1CC(OC(=O)c1c[nH]c3ccccc13)C2 (some centres not stated) | inactive | – |
| FC(F)OC(F)(F)C(F)Cl (configuration not stated) | inactive | – |
| C[C@]1(O)CC[C@H]2[C@@H]3CCC4=CC(=O)CC[C@]4(C)[C@@]3(F)[C@@H](O)C[C@@]21C | inactive | – |
| CC(N)=S | inactive | – |
| CCSCc1ccccc1OC(=O)NC | inactive | – |
| COC1=CC=C2[C@H]3Cc4ccc(OC)c5c4[C@@]2(CCN3C)[C@H]1O5 | inactive | – |
| Cc1cnc[nH]1 | inactive | – |
| CCCCCCCCCCCCCCCCn1cc[n+](C)c1 | inactive | 71.6 µM (active) and 77.7 µM (active) and 60.1 µM (active) |
| Cc1ccc(-c2nc3ccc(C)cn3c2CC(=O)N(C)C)cc1 | inactive | – |
| CCBr | inactive | – |
| C=C[C@H]1CN2CC[C@H]1C[C@H]2[C@H](OC(=O)OCC)c1ccnc2ccc(OC)cc12 | inactive | – |
| C=C(C#N)CCC#N | inactive | – |
| C=C(Cl)CSC(=S)N(CC)CC | inactive | – |
| Cc1ccc2c(c1)[C@]13CCCC[C@@H]1[C@H](C2)N(C)CC3 | inactive | – |
| Cc1nc(N)nc(N)n1 | inactive | – |
| c1ccc(C2CC2)c(OCC2=NCCN2)c1 | inactive | – |
| O=C(C[C@@H]1NCCC[C@H]1O)Cn1cnc2cc(Br)c(Cl)cc2c1=O | inactive | – |
| C#CC(C)(O)CC (configuration not stated) | inactive | – |
| Cc1ncc2n1-c1ccc(Cl)cc1C(c1ccccc1F)=NC2 | inactive | – |
| Clc1ccc(C(Cl)(Cl)Cl)cc1Cl | inactive | – |
| CC(=O)OC1(c2ccccc2)CCN(CCc2ccccc2)CC1 | inactive | – |
| COC(=O)C(Cl)C(=O)OC | inactive | – |
| C[N+](C)(C)CCOC(=O)C(O)(c1ccccc1)c1ccccc1 | inactive | – |
| CC(=O)OCC(=O)[C@H]1CC[C@H]2[C@@H]3CC[C@H]4C[C@H](O)CC[C@]4(C)[C@H]3C(=O)C[C@]12C | inactive | – |

biological target: PGR (gene 5241) (UniProt P06401); assay: TOX21_PR_BLA_Followup_Antagonist_ratio: Tox21 HEK293 Progesterone Receptor (PR) Antagonism Beta-lactamase Follow-Up Assay, Ratio (AID 2283934);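 note: PR-UAS-bla HEK293T cells stimulated with 1 nM R5020 agonist for 16 hr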
Sequence (P06401 whole entry, looked up): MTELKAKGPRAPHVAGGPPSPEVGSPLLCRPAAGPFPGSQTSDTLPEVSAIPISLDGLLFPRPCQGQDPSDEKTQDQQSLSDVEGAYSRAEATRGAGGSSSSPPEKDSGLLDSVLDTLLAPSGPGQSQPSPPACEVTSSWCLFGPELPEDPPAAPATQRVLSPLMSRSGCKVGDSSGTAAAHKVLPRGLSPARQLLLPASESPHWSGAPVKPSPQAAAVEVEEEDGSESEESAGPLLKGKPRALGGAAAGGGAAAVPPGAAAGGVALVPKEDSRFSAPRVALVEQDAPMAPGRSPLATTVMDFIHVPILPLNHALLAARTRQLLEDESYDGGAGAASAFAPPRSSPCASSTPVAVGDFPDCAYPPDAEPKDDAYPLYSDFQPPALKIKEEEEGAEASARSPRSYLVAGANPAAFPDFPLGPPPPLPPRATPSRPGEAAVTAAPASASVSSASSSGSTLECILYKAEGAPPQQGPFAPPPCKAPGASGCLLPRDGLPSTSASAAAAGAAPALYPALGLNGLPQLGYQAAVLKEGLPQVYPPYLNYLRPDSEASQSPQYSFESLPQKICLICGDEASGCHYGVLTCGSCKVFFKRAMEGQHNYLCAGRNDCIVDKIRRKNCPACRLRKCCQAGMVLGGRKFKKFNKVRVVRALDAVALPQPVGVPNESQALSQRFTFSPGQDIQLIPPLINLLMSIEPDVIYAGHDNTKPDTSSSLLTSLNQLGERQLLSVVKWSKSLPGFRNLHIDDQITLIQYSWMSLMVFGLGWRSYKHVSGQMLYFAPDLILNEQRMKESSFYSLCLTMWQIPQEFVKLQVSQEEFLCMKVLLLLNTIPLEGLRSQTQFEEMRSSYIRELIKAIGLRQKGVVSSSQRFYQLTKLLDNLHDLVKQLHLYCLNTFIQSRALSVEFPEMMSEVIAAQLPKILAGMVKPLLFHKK
In short: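 Measured in PR-UAS-bla HEK293T cells co-treated with compound and 1 nM promegestone for 16 hr; beta-lactamase ratio read after 2 h FRET substrate loading, with parallel CellTiter-Glo cytotoxicity.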

| SMILES | outcome | AC50 |
| --- | --- | --- |
| C[C@]1(O)CC[C@H]2[C@@H]3CCC4=CC(=O)CC[C@]4(C)[C@@]3(F)[C@@H](O)C[C@@]21C | inactive | – |
| C[C@H]1CCC[C@H](O)CCCCCc2cc(O)cc(O)c2C(=O)O1 | – | 4.51 µM (active) |
| C=C1C[C@@H]2[C@H](CC[C@]3(C)C(=O)CC[C@@H]23)[C@@]2(C)C=CC(=O)C=C12 | – | 23 µM (active) |

test system: not listed separately; assay: TOX21_PR_BLA_Followup_Agonist_viability: Viability Assessment in the Tox21 HEK293 Progesterone Receptor (PR) Agonism Beta-lactamase Follow-Up Assay (AID 2283935);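 note: signal loss means lower viability so actives are cytotoxic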
In short: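 Viability is read as CellTiter-Glo luminescence, where loss of signal indicates cytotoxicity. The cells are PR-UAS-bla HEK293T given compounds for 16 hr at 37C and 5% CO2, in the same wells used for the bla readout.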

| SMILES | outcome |
| --- | --- |
| C[C@]1(O)CC[C@H]2[C@@H]3CCC4=CC(=O)CC[C@]4(C)[C@@]3(F)[C@@H](O)C[C@@]21C | inactive |
| C[C@H]1CCC[C@H](O)CCCCCc2cc(O)cc(O)c2C(=O)O1 | inactive |
| C=C1C[C@@H]2[C@H](CC[C@]3(C)C(=O)CC[C@@H]23)[C@@]2(C)C=CC(=O)C=C12 | inactive |

biological target: PGR (gene 5241) (UniProt P06401); assay: TOX21_PR_LUC_Followup_Antagonist: Tox21 HEK293 Progesterone Receptor (PR) Antagonism Luciferase Follow-Up Assay (AID 2283938);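 note: curve fitted upward as signal gain over DMSO baseline despite antagonist label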
In short: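 Cells are grown 5 days in charcoal-stripped-FBS assay medium, plated, left 5 h, then dosed with compound and incubated 16 h. ONE-Glo reagent is added and luminescence read after 30 min.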

| SMILES | outcome | AC50 |
| --- | --- | --- |
| C[C@]1(O)CC[C@H]2[C@@H]3CCC4=CC(=O)CC[C@]4(C)[C@@]3(F)[C@@H](O)C[C@@]21C | inactive | – |
| C[C@H]1CCC[C@H](O)CCCCCc2cc(O)cc(O)c2C(=O)O1 | – | 10.1 µM (active) |
| C=C1C[C@@H]2[C@H](CC[C@]3(C)C(=O)CC[C@@H]23)[C@@]2(C)C=CC(=O)C=C12 | inactive | – |

test system: not listed separately; assay: TOX21_PR_LUC_Followup_Agonist_viability: Viability Assessment in the Tox21 HEK293 Progesterone Receptor (PR) Agonism Luciferase Follow-Up Assay (AID 2283941);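 note: loss of signal means cytotoxicity so actives lower viability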
In short: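 Seeding: HEK293-PR-A-luc, 3,000 cells/well, 5 h at 37C. Treatment: compound in DMSO, 16 h, 37C. Read: CellTiter-Glo ATP luminescence, signal loss taken as lower viability.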

| SMILES | outcome |
| --- | --- |
| C[C@]1(O)CC[C@H]2[C@@H]3CCC4=CC(=O)CC[C@]4(C)[C@@]3(F)[C@@H](O)C[C@@]21C | inactive |
| C[C@H]1CCC[C@H](O)CCCCCc2cc(O)cc(O)c2C(=O)O1 | inactive |
| C=C1C[C@@H]2[C@H](CC[C@]3(C)C(=O)CC[C@@H]23)[C@@]2(C)C=CC(=O)C=C12 | inactive |

— PubChem BioAssay (EPA / NIEHS)
